This passage reports growth results from PubChem BioAssay (NCI).

This is part of a sample that, as a whole, favours compounds with a hit. Of some 83,000 tested, about 20% had one in any assay.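 Results are percent growth after 48 hours of single-concentration exposure. 100 means growth as in untreated cells, lower positive values show inhibition; negative values down to -100 show cell death.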 Values without a mark were called inactive. Calls of active or inactive are those of the source. Rule for the calls: active = growth percent below 10; inactive = the rest.

Some test systems named below: NCI-H23 lung; NCI-H226 lung; NCI-H322M lung; HOP-62 NSCLC; NCI-H460 lung; HOP-92 NSCLC; NCI-H522 lung; A549/ATCC NSCLC; 786-0 renal; COLO 205 colon.
Common to all, as to assay: NCI-60 one-dose screen, 48 h (100 = growth as untreated, 0 = no growth, -100 = all killed)
Holding throughout (conditions): 10 µM unless noted

In the case of `O=[N+]([O-])c1ccc(Oc2ccc(-c3ccccc3)cc2)cc1`, the growth was 85.3% in the assay on NCI-H23 lung; 76.7% with NCI-H226 lung; 100% in the assay with NCI-H322M lung; 92.1% in the assay with HOP-62 NSCLC; 92.9% with NCI-H460 lung; 74.3% with HOP-92 NSCLC. For the same compound, the growth with NCI-H522 lung was 67.5%; in the assay with A549/ATCC NSCLC, 91.5%; in the assay with 786-0 renal, 84.6%; with COLO 205 colon, 109%.

Consider `COc1ccc2[nH]c3nc4cnccc4cc3c2c1`, for which the growth was 95.2% with NCI-H23 lung; 111% in the assay on NCI-H226 lung; 105% in the assay with NCI-H322M lung; 96.3% in the assay with HOP-62 NSCLC; 103% in the assay on NCI-H460 lung; 139% in the assay on HOP-92 NSCLC. Besides, the growth in the assay on NCI-H522 lung is 87.3%; in the assay with A549/ATCC NSCLC it was 99.6%; in the assay with 786-0 renal it was 104%; in the assay on COLO 205 colon, 111%.

In the case of `Nc1c(C(=O)Nc2ccccc2Cl)sc2nc3c(cc12)CN(Cc1ccccc1)CC3`, the growth with NCI-H23 lung is 103%; with NCI-H226 lung it was 91.5%; in the assay with NCI-H322M lung, 92.4%; in the assay on HOP-62 NSCLC, 104%; in the assay on NCI-H460 lung, 93.4%; in the assay with HOP-92 NSCLC, 109%. For the same compound, the growth in the assay with NCI-H522 lung is 88.2%; with A549/ATCC NSCLC, 112%; in the assay on 786-0 renal, 99%; with COLO 205 colon, 95.5%.

For the compound `Cn1c2c(c3ccc(-c4ccn[nH]4)cc3c1=O)C(=O)c1ccccc1-2`, the growth in the assay on NCI-H23 lung is 25.3%; in the assay on NCI-H226 lung, 0.642% (active); in the assay on NCI-H322M lung it was 87.3%; in the assay on HOP-62 NSCLC, 17.2%; with NCI-H460 lung, 1.75% (active); in the assay with HOP-92 NSCLC it was 79.3%. For the same compound, the growth in the assay on NCI-H522 lung is 48.8%; with A549/ATCC NSCLC it was 8.44% (active); in the assay on 786-0 renal, 12.3%; in the assay on COLO 205 colon it was 53.8%.

Consider `COc1cc(C(=O)Nc2cc(O)c(C/C=C(\C)CCC=C(C)C)c(O)c2)cc2c1O[C@]1(C)CC[C@@H](O)C(C)(C)[C@H]1C2`, for which the growth is 27.8% in the assay with NCI-H23 lung; 40.5% in the assay with NCI-H226 lung; 48.2% with NCI-H322M lung; 8.47% (active) with HOP-62 NSCLC; 12.4% in the assay with NCI-H460 lung; -2.91% (active) in the assay on HOP-92 NSCLC. Also, the growth with NCI-H522 lung is 18.8%; with A549/ATCC NSCLC, 11.9%; with 786-0 renal, -6.12% (active); in the assay with COLO 205 colon, -22.2% (active).

For `Nc1c(C(=O)c2ccccc2)sc2nc(-c3cc4ccccc4o3)cc(-c3ccc(Cl)cc3)c12`, the growth with NCI-H23 lung was 89.9%; in the assay on NCI-H226 lung, 112%; in the assay on NCI-H322M lung, 87%; with HOP-62 NSCLC, 102%; with NCI-H460 lung, 103%; in the assay with HOP-92 NSCLC it was -6.31% (active). The growth was 84.7% in the assay with NCI-H522 lung, 106% in the assay on A549/ATCC NSCLC, 107% with 786-0 renal and 99.4% with COLO 205 colon.

Regarding `C=C(C)[C@@H]1CC[C@]2(C(N)=O)CC[C@]3(C)[C@H](CC[C@@H]4[C@@]5(C)CCCNC(C)(C)[C@@H]5CC[C@]43C)[C@@H]12`, the growth in the assay with NCI-H23 lung is 76.4%; with NCI-H226 lung, 86.3%; in the assay on NCI-H322M lung, 101%; in the assay with HOP-62 NSCLC it was 91.4%; in the assay with NCI-H460 lung it was 64%; in the assay with HOP-92 NSCLC, 65.4%. Also, the growth in the assay on NCI-H522 lung was 84.4%; in the assay on A549/ATCC NSCLC it was 65%; with 786-0 renal it was 87.2%; with COLO 205 colon, 69.3%.

For `CCOC(=O)C1CCN(S(=O)(=O)/N=C2/NC(=O)NC2=C(Cl)Cl)CC1`, the growth is 16.7% in the assay with NCI-H23 lung; 118% in the assay on NCI-H226 lung; 31.1% in the assay on NCI-H322M lung; 20.2% in the assay on HOP-62 NSCLC; 7.43% (active) in the assay on NCI-H460 lung; -73.9% (active) in the assay with HOP-92 NSCLC. Also, the growth was -69.4% (active) in the assay with NCI-H522 lung, 21% in the assay on A549/ATCC NSCLC, 3.63% (active) with 786-0 renal and -69.6% (active) in the assay with COLO 205 colon.

Turning to `CCOC(=O)C1=C(C)n2nc(CC#N)c(C#N)c2NC1c1ccc(CC)cc1` (stereo not given), the growth in the assay with NCI-H23 lung is 85.6%; with NCI-H226 lung, 87.6%; in the assay on NCI-H322M lung, 85.6%; in the assay on HOP-62 NSCLC, 81.7%; with NCI-H460 lung it was 104%; in the assay with HOP-92 NSCLC, 85.9%. Besides, the growth with NCI-H522 lung is 85.5%; in the assay with A549/ATCC NSCLC it was 96.5%; in the assay on 786-0 renal, 106%; with COLO 205 colon, 97.8%.

`N#Cc1c(-c2ccc(F)cc2)nc(N=Nc2c(O)[nH]c3ccccc23)nc1N1CCOCC1`: the growth is 70.3% with NCI-H23 lung; 57.7% in the assay on NCI-H226 lung; 61.4% in the assay with NCI-H322M lung; 72% in the assay on HOP-62 NSCLC; 30.9% in the assay on NCI-H460 lung; 17.3% in the assay on HOP-92 NSCLC. The growth with NCI-H522 lung was 78.6%; in the assay on A549/ATCC NSCLC, 23.4%; in the assay with 786-0 renal it was 59.4%; with COLO 205 colon it was 77.9%.

`O=C1NN(c2ccccc2)C(c2ccc3c(c2)OCO3)N2CCC[C@@H]12` (stereo not given in full): the growth in the assay on NCI-H23 lung was 88.2%; with NCI-H226 lung, 105%; in the assay with NCI-H322M lung, 88.3%; with HOP-62 NSCLC, 91.4%; in the assay with NCI-H460 lung, 106%; in the assay with HOP-92 NSCLC it was 107%. Besides, the growth with NCI-H522 lung is 70.1%; in the assay with A549/ATCC NSCLC, 97.9%; with 786-0 renal it was 98.2%; in the assay with COLO 205 colon, 104%.

`COc1ccccc1-c1ccc2nc(NC(=O)Nc3cc(C(F)(F)F)cc(C(F)(F)F)c3)sc2c1`: the growth in the assay with NCI-H23 lung is 6.38% (active); with NCI-H226 lung, 16.9%; with NCI-H322M lung, 15.3%; in the assay with HOP-62 NSCLC, -1.58% (active); in the assay on NCI-H460 lung, -4.9% (active); in the assay with HOP-92 NSCLC it was -8.46% (active). In addition, the growth is -2.89% (active) in the assay with NCI-H522 lung, 12.7% in the assay with A549/ATCC NSCLC, 8.85% (active) in the assay on 786-0 renal and -84.8% (active) with COLO 205 colon.

In the case of `CCCn1c2cc(OCc3cn(-c4ccc(Br)cc4)nn3)ccc2c2ccnc(C)c21`, the growth in the assay with NCI-H23 lung was 81.7%; in the assay with NCI-H226 lung, 25.6%; in the assay on NCI-H322M lung, 71.5%; in the assay on HOP-62 NSCLC, 63.9%; in the assay on NCI-H460 lung it was 36.2%; in the assay on HOP-92 NSCLC it was 60%. The growth is 76.1% with NCI-H522 lung, 53.7% in the assay on A549/ATCC NSCLC, 36.7% in the assay on 786-0 renal and 42% in the assay on COLO 205 colon.

For `CC(C)(C#N)c1cc(F)cc(C(=O)Nc2cc(Nc3ncccc3-c3ncnc4nc[nH]c34)ccc2F)c1`, the growth in the assay on NCI-H23 lung was 16.8%; with NCI-H226 lung, 41.3%; in the assay with NCI-H322M lung it was 53.3%; with HOP-62 NSCLC it was 44.9%; in the assay on NCI-H460 lung it was 30.5%; in the assay on HOP-92 NSCLC, -0.389% (active). Further, the growth was 7.73% (active) with NCI-H522 lung, 42.1% in the assay with A549/ATCC NSCLC, 63% with 786-0 renal and 6.56% (active) in the assay on COLO 205 colon.
